Here are results for 42 sequences from PMC7819943, “Rice protein-binding microarrays: a tool to detect cis-acting elements near promoter regions in rice”.

Over roughly 68,000 sequences, “fluorescence intensity (a.u.)” has its median near 9,100; the highest 2% begin near 16,000. The full list was thinned out, with the highest values kept by preference.

OsWRKY34, sequence (Q0JBA9 entry or part of it): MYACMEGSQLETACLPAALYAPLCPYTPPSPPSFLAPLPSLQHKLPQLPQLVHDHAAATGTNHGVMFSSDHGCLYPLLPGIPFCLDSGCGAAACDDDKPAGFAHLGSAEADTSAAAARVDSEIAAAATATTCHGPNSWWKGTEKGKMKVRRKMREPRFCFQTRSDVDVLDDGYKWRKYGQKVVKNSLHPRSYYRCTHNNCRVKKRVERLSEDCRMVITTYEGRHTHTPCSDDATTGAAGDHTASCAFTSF

This assay has as its target OsWRKY34 (Oryza sativa, UniProt Q0JBA9 1-250). Briefly: protein-binding microarray (RPBM); PBS, 2% BSA, 51.3 ng/ul salmon testes DNA, 50 uM zinc acetate, 200 nM TF, 25 C, 1 h; high values mean tight binding. Particulars: protein: recombinant; tags: N-terminal polyhistidine and DsRed monomer fusion (pET32a); label: CyDye5-dUTP incorporated in the synthesized complementary strand; 3' TTTTT single-stranded linker to array surface; dsDNA, one strand shown. The procedure, abridged:
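Binding signal here means per-feature fluorescence intensity in arbitrary units. The values were read on an Axon 4000B scanner after a custom Agilent array, double-stranded by primer extension with Cy5-dUTP, was incubated with 200 nM protein at 25 °C for 1 h in PBS with 2% BSA, salmon testes DNA and 50 µM zinc acetate, then washed. The proteins were transcription factors with an N-terminal polyhistidine tag and DsRed, expressed in E. coli BL21-CodonPlus and purified on Ni–NTA.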
For the sequence “GCGCTGTGGTCCCGGCGCCGGCAGTGGTTGCTTCTGCGCGCGGAGTCACCTAGTGCAG”, the binding signal is 8560 fluorescence intensity (a.u.).

Consider “TTTCAAAATATTTGACACCGTTGACTTTTTAACACATGTTCGGAGTCACCTAGTGCAG”, for which the binding signal is 17900 fluorescence intensity (a.u.).

As to “CGTTGACTTTTTAGTACATGTTTGACCATTCGTCTTATTCCGGAGTCACCTAGTGCAG”, the binding signal was 36100 fluorescence intensity (a.u.).

For the sequence “GGTTGGTGCTGTATTGTTTGAGGGGAGGGGATTCCATTTTCGGAGTCACCTAGTGCAG”, the binding signal was 47400 fluorescence intensity (a.u.).

Turning to “TCATCTCACGCTGTTGACTTTCTCTTTTTTTTTCGGGGAGCGGAGTCACCTAGTGCAG”, the binding signal was 18000 fluorescence intensity (a.u.).

Regarding “GTTCTTCTTCTTCTTCTTCTTTTTTTCGTCCAAGGCCACTCGGAGTCACCTAGTGCAG”, the binding signal is 8280 fluorescence intensity (a.u.).

Turning to “CCAGCTGTGTGTGTGCACGCGGTTTTCCAATCGATTCTTCCGGAGTCACCTAGTGCAG”, the binding signal is 9270 fluorescence intensity (a.u.).

With “GTATAACGCCGTTGACTTTTTAACCAATGTTTGACCATTCCGGAGTCACCTAGTGCAG”, the binding signal is 40400 fluorescence intensity (a.u.).

Consider “AGTACATGGGCTTTCCATAATTGGTTTATACGTGGTTATTCGGAGTCACCTAGTGCAG”, for which the binding signal is 8260 fluorescence intensity (a.u.).

Take “AGTTACCGTTCTAGTCAGGGGCGGATCCAGCGTGGGGCGGCGGAGTCACCTAGTGCAG”: the binding signal is 12600 fluorescence intensity (a.u.).

Regarding “TCCTCTTGCAAAAAAAACACACACACACACGCACACAACTCGGAGTCACCTAGTGCAG”, the binding signal was 10200 fluorescence intensity (a.u.).

“CCCTCCTCTCCGCGCGCGCCACCTGTCCATCCGCGCGGAGCGGAGTCACCTAGTGCAG”: the binding signal is 8970 fluorescence intensity (a.u.).

On to “CACATATTGATCTATTCTACTAAATTTTTTTTATGACTTTCGGAGTCACCTAGTGCAG”, for which the binding signal was 8630 fluorescence intensity (a.u.).

Consider “TTGTTTGCACCGGTTTTGACAGTTCAGGGATCGGTTGTATCGGAGTCACCTAGTGCAG”, for which the binding signal was 8200 fluorescence intensity (a.u.).

Regarding “GTTTACCATTGCATTCCCCGGTCCACGTGCATCAGTGCATCGGAGTCACCTAGTGCAG”, the binding signal was 9610 fluorescence intensity (a.u.).

In the case of “AAGGTTCGTTTCATTTTTTTTTACTTAATTAACTATTCCTCGGAGTCACCTAGTGCAG”, the binding signal is 8740 fluorescence intensity (a.u.).

As for “ATCTGCCTAACGTAAAATGCACTATATTCTGTTTTGTTCTCGGAGTCACCTAGTGCAG”, the binding signal was 8370 fluorescence intensity (a.u.).

With “GGTTTTCATGGTGCTGTGGATGTTCACTAGCTTTGGAGGGCGGAGTCACCTAGTGCAG”, the binding signal is 10900 fluorescence intensity (a.u.).

For “ACGCGGCCGCCGAGCTGGACTCCTCATCCCCAGCTTCGCTCGGAGTCACCTAGTGCAG”, the binding signal was 8600 fluorescence intensity (a.u.).

As to “TGGCCGGGAGGGTTGGCCCTTGTGGTTTCGGGGTTTGGTTCGGAGTCACCTAGTGCAG”, the binding signal is 15900 fluorescence intensity (a.u.).

As to “TGCTTTGGTTGTCTTCTTTATCTAGAAGGCTTTGATTGCTCGGAGTCACCTAGTGCAG”, the binding signal is 9520 fluorescence intensity (a.u.).

Take “ACTCCCTCCGTTTCAAAATGTTTGACACCGTTGACTTTTTCGGAGTCACCTAGTGCAG”: the binding signal is 18500 fluorescence intensity (a.u.).

In the case of “TGCTCGGACCATTCCCCGCCCACCATCGCTGCACACTTTTCGGAGTCACCTAGTGCAG”, the binding signal was 17200 fluorescence intensity (a.u.).

Turning to “CCCATTCTTTCACTTTTGACCTTTTTTTATCATTTTGTTTCGGAGTCACCTAGTGCAG”, the binding signal was 9510 fluorescence intensity (a.u.).

Consider “CACCATTGACTTTTTAGCACATGTTTGACCGTTCGTCTTACGGAGTCACCTAGTGCAG”, for which the binding signal was 14800 fluorescence intensity (a.u.).

As for “CCTCTCTTTCTCTCACTCTCTGTGACTCTTGTCTTTTTGTCGGAGTCACCTAGTGCAG”, the binding signal is 8390 fluorescence intensity (a.u.).

For the sequence “ATTGAGCGATTTTCGGTATTTCACGATGGGTTATATTTTACGGAGTCACCTAGTGCAG”, the binding signal is 8720 fluorescence intensity (a.u.).

In the case of “GCCATCCACTTGTGCTGCCAATTTGCTCAATCCCGACAAGCGGAGTCACCTAGTGCAG”, the binding signal is 8220 fluorescence intensity (a.u.).

In the case of “GACTATCTTGTCGTTCGGTCCAAAAACCGGCGCCTTATGACGGAGTCACCTAGTGCAG”, the binding signal was 8300 fluorescence intensity (a.u.).

In the case of “TTCCTATGTTTTTCCTGTGTTTTGTAATTCTCTGTTTTACCGGAGTCACCTAGTGCAG”, the binding signal is 10600 fluorescence intensity (a.u.).

With “TTTCTTTGACTCGGTGACTTTGTGAGAGATGTTTTATGCCCGGAGTCACCTAGTGCAG”, the binding signal was 9190 fluorescence intensity (a.u.).

Take “TAATTCATGGTTGGTTTTTAATTATATTTCCCTCCTTAAACGGAGTCACCTAGTGCAG”: the binding signal was 9580 fluorescence intensity (a.u.).

Regarding “CTTGGGCGTCTTGTGTTTGTGGGTGAGGTAGCCAGCTGCCCGGAGTCACCTAGTGCAG”, the binding signal was 9910 fluorescence intensity (a.u.).

As to “CCAAGACCGCACCCGTATAAAGCCGCAGACCTCTCTCTCCCGGAGTCACCTAGTGCAG”, the binding signal was 10100 fluorescence intensity (a.u.).

Turning to “TTGTGTTTGGGCGGGAGAATTTTTGGGGATAGATTTGCGCCGGAGTCACCTAGTGCAG”, the binding signal is 18500 fluorescence intensity (a.u.).

On to “CACTCTGCCTCACCTCACCTCACCTCACGTCCTCACCTCCCGGAGTCACCTAGTGCAG”, for which the binding signal was 10300 fluorescence intensity (a.u.).

For “TCTCTGTCTCACTCTTCCTCTCTCTCACACGCACGGCGAGCGGAGTCACCTAGTGCAG”, the binding signal is 8380 fluorescence intensity (a.u.).

For the sequence “GACTGAGCTTTGTGGGTGGGTTGGTTGGTTGGTTATACAACGGAGTCACCTAGTGCAG”, the binding signal was 30500 fluorescence intensity (a.u.).

For the sequence “TTTTTGTTTCTATTGGAGGTTGTCATGTTTATCTACCTTTCGGAGTCACCTAGTGCAG”, the binding signal is 9650 fluorescence intensity (a.u.).

On to “CCGCGATCTGTTTCGTCCAGCTTAATTTGTTGCTGTTCTGCGGAGTCACCTAGTGCAG”, for which the binding signal was 11300 fluorescence intensity (a.u.).

On to “ATCGCCGCAACCACCAACCTCTCGAGGCCGTTCGAATCCCCGGAGTCACCTAGTGCAG”, for which the binding signal is 12300 fluorescence intensity (a.u.).

“TTTGTACCCGTTTTCTACTTTTTTTGTTTCATATTATTAACGGAGTCACCTAGTGCAG”: the binding signal was 10900 fluorescence intensity (a.u.).
